Experimental data from ChEMBL document CHEMBL3988442, “University of Dundee, Small-Polar-MMV Screening Library” (2021).

The compounds below were run against AMP-activated protein kinase, AMPK (Homo sapiens) (UniProt P54646+O43741+P54619+Q9UGJ0+Q9Y478+Q13131+Q9UGI9) (assay: AMP-dependent Kinase enzyme assay. An in vitro enzyme assay that detects ADP turnover that is directly proportional to AMPK activity. This uses naive AMPK that is activated during the assay with MK-8722). Conditions: 30 µM.
Assay type: functional
Design: scale not given: direction of the effect not stated beside the values

Q: For `CN(Cc1ccc2c(c1)OCCO2)c1ncc(S(N)(=O)=O)s1`, which Percent Effect is on record?
A: -1.85%

Q: For `Cc1cnc(C(=O)N2CC(=O)N(c3ccccc3Cl)CC2C)cn1` (centres undefined), which Percent Effect is on record?
A: 12.5%

Q: With `COC(=O)N1CCCCC1C(=O)N1CCN(c2ncccc2C)CC1` (centres undefined) as the compound, how does the Percent Effect read?
A: -4.85%

Q: `CN(C)CC(O)Cn1cc(NCc2ccc(Br)cc2)cn1` (centres undefined) was tested. Which Percent Effect did it give?
A: -39.9%

Q: How did the Percent Effect turn out when `Cc1nnc2n1CCN(C(=O)C(C)Oc1ccc(C#N)cc1)C2` (centres undefined) was run?
A: 13%

Q: `Cn1ncnc1NCc1ccc(Cl)cc1` was tested. Which Percent Effect did it give?
A: 7.15%

Q: How did the Percent Effect turn out when `CC(C)n1ccnc1CNC(=O)c1cccc(CCC(C)(C)O)c1` was run?
A: 6.45%

Q: With `CN(Cc1ccc2c(c1)OCO2)Cc1cscn1` as the compound, how does the Percent Effect read?
A: -5.54%

Q: How did the Percent Effect turn out when `N#CC1CCN(C(=O)CN2CC(c3ccccc3)CC2=O)CC1` (centres undefined) was run?
A: 5.49%

Q: How did the Percent Effect turn out when `O=C(C1CCOC1)N1CCN(CC(F)(F)F)c2ccccc21` (centres undefined) was run?
A: 11.6%

Q: Which Percent Effect does the source give for `Cc1nc(NC2(CN3CCCCC3)CCCCC2)c2cnn(C)c2n1` here?
A: 5.76%

Q: With `NC(=O)c1ccc(CNC(=O)NCc2cc[nH]n2)cc1` as the compound, how does the Percent Effect read?
A: -5.62%

Q: `CN1CC(c2ccccc2)CC2(CCN(Cc3ncc[nH]3)CC2)C1` (centres undefined) was tested. Which Percent Effect did it give?
A: -6.61%

Q: How did the Percent Effect turn out when `CN(CCSc1nncn1C(C)(C)C)c1ccccc1` was run?
A: 16.1%

Q: How did the Percent Effect turn out when `COCCN1CCCC(c2nccnc2-c2cccc(Cl)c2)C1` (centres undefined) was run?
A: -11.9%

Q: How did the Percent Effect turn out when `c1ccc(CCN2CCN(C3CCOC4(CCOCC4)C3)CC2)cc1` (centres undefined) was run?
A: -8.46%

Q: With `CC(C)(NCCCOc1ccc(C#N)cc1)c1nccs1` as the compound, how does the Percent Effect read?
A: 3.77%

Q: `CCCC(=O)NC1CCCN(Cc2cccs2)C1` (centres undefined) was tested. Which Percent Effect did it give?
A: 5.79%

Q: For `CC(C)(C)OC(=O)N[C@H]1CCN(c2cncc(Br)c2)C1`, which Percent Effect is on record?
A: 6.52%

Q: `NC1CCCc2c1cnn2-c1cc(F)cc(F)c1` (centres undefined) was tested. Which Percent Effect did it give?
A: 10.6%

Q: How did the Percent Effect turn out when `CC(=O)c1sc(C(NC(=O)c2ccccc2)C2CC2)nc1C` (centres undefined) was run?
A: -2.1%

Q: For `COCc1ccccc1NC(=O)c1ccoc1`, which Percent Effect is on record?
A: -4.58%

Q: With `Cc1noc(C(C)N2CCN(Cc3noc(C4CC4)n3)CC2)n1` (centres undefined) as the compound, how does the Percent Effect read?
A: 3.22%

Q: For `CC(C)c1cc(NC(CCO)c2ccccc2)n2nccc2n1` (centres undefined), which Percent Effect is on record?
A: 13.4%

Q: With `Cc1ccc2c(c1)cc(CN1CC[C@](C)(O)[C@H](C)C1)n2C` as the compound, how does the Percent Effect read?
A: 9.89%

Q: Which Percent Effect does the source give for `CCCc1nc(C(=O)N2CCn3nc(C(=O)OC)cc3C2)cs1` here?
A: 1.42%

Q: `Cc1ccc2nc(CNCCCOc3ccccc3)cc(O)c2c1` was tested. Which Percent Effect did it give?
A: 2.49%

Q: How did the Percent Effect turn out when `CC(C)c1nnc2n1CCN(Cc1ccc3c(c1)OCCO3)C2` was run?
A: 3.43%

Q: `O=C(Nc1ccccn1)NC1CCN(c2ccccc2OC(F)F)C1` (centres undefined) was tested. Which Percent Effect did it give?
A: -0.894%

Q: Which Percent Effect does the source give for `O=C(NCC1CCOC1)c1cc(-c2cccc(Cl)c2)[nH]n1` (centres undefined) here?
A: 7.17%

Q: How did the Percent Effect turn out when `COCCC1CCCCN1C(=O)c1coc(COc2ccccc2F)n1` (centres undefined) was run?
A: 12.2%

Q: `Cn1ccnc1CN1CCCC1CCc1ccccc1` (centres undefined) was tested. Which Percent Effect did it give?
A: -8.09%

Q: `CN1CCN(c2ccc(F)cc2NC(=O)NCCn2ccnc2)CC1` was tested. Which Percent Effect did it give?
A: 12.1%

Q: For `COCCCN1CCN(C(=O)C(c2cccc(F)c2)N(C)C)CC1` (centres undefined), which Percent Effect is on record?
A: -3.6%

Q: `COCC1(Nc2nc(C)nc3c2cnn3C)CCCC1` was tested. Which Percent Effect did it give?
A: -2.92%

Q: Which Percent Effect does the source give for `NC(=O)C1Cc2ccccc2CN1CCC(=O)N1CCc2ccccc21` (centres undefined) here?
A: -3.92%

Q: `O=S(=O)(NCCCn1cncn1)c1ccc2c(c1)CCC2` was tested. Which Percent Effect did it give?
A: 8.86%

Q: For `CCn1cc(NC(=O)c2cccc(CN3C[C@@H](C)O[C@@H](C)C3)c2)nn1`, which Percent Effect is on record?
A: 1.85%

Q: `COC(=O)C1CN(Cc2ccn(-c3ccc(F)cc3)n2)CCO1` (centres undefined) was tested. Which Percent Effect did it give?
A: -6.99%
